Source: the supplement of paper PMC12632987

T1: USP38, Q8NB14
T1 chain: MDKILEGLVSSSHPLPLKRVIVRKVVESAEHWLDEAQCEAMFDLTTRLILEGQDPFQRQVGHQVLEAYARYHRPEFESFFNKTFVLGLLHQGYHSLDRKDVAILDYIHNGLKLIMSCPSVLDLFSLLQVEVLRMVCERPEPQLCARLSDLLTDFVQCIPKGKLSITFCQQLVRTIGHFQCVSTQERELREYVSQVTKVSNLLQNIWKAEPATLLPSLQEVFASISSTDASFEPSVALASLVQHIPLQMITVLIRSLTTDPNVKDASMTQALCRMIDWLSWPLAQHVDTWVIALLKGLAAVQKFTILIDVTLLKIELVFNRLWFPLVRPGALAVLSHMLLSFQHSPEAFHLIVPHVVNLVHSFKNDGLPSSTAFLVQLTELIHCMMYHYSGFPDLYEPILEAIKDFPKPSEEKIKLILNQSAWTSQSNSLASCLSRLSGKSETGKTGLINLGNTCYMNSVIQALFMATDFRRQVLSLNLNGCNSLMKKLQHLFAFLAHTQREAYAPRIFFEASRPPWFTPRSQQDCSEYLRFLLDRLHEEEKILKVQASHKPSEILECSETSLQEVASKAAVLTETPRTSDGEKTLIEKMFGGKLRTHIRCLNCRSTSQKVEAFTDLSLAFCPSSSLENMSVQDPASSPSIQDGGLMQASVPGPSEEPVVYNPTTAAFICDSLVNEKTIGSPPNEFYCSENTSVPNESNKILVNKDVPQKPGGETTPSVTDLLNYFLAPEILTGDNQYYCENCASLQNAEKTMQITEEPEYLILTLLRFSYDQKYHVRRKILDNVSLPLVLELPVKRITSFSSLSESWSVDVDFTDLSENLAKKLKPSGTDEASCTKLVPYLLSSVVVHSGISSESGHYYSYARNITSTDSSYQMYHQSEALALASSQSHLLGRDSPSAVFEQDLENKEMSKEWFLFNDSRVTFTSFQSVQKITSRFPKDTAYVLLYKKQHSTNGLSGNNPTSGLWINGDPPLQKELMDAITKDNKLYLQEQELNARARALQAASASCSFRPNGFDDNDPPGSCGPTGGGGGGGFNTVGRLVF

B1: usp_38_diff_out_18_14_310 (protein)
chain: SEELAEAEKSNLEKLTKEVEEDTERVIRLLEKAKDDPERVKRIYERAKRNLAGVETYAKEILERAKKAGDEETKKAAEELLKKIAEARERIEKAYEEVMK
B2: usp_38_diff_out_18_14_311 (protein)
chain: AEELAQAELDNLKSLTTAVTADTARVIRLLEQSKDDPERVKRIYERAKRNLAGVETYAQEVKARAEAAGDADLVAAADALLATVAAARAAIEAAYKAVMA
B3: usp_38_diff_out_18_14_314 (protein)
chain: SEELEEAELSALKTLTADVEADTARKIELLEKAKDDPERVKRIYDRALRDLAGVRTYAEEVLKRAKERGNEELLAAAEALLATVDAAEARLTAKYEEVMK
B4: usp_38_diff_out_18_14_312 (protein)
chain: SEEEAEALLSSVEILTADVERDTARKIRLLEAAKDDPELVERIYERALRDLAGVEAYAEEVLAQAKAEGNAELEAAAQALLATVAAARARLEAAYAAVRA
B5: usp_38_diff_out_18_14_324 (protein)
chain: SEELIKARISNLKSLTEEVKKVTARKLKVIDALKDDPESATALIDTQLQALEGVIKYAEEEKKEAEKLGNEELIKAAEELKKAAEEAKAELEKKRKELAA
B6: usp_38_diff_out_18_14_325 (protein)
chain: DAELIAATLANLKSLTEETKKDTERLEKVVEKLKDDPESARSLLETRRQAYEGVKEYAEETKKEAEANGDKELAAAAQELKDAAEKALEKIDKLLKELEA
B7: usp_38_diff_out_18_14_313 (protein)
chain: SEELREAEKSSLEILKKDVEEDTERKIKLLKKAKNDPERVKRIYERAMRDLEGVKKYAEEVLKRAEEEGDEETKKAAEELLKKVEEARERLEKAYKEVME
B8: usp_38_diff_out_18_14_317 (protein)
chain: SEELSKALLSNLKTLTKEVEEDTKRLEKIVEALKDDPEAARSLLETRRQAYEGVAKYAKEVLKEAKEAGDEELAKAAEELLKAAEKALEEVEKRLKELEE
B9: usp_38_diff_out_18_14_315 (protein)
chain: SEELQEAELSSLKILKEDVVRDTERAIRLLEKSKDDPERVKRIYERRMRNLAGVREYAKEVLERAKKEGNEELLKAAEELLKTVDAAEERLEAKYKEVMA
B10: usp_38_diff_out_18_14_326 (protein)
chain: SEELTEATLSNLKSLTEETKKTTERLKKIVEKLKDDKESALSLLDTRTQAFKGVLKYAEETEKEAKKAGNEELLAAAKELKEAAKKALEEIEKLKKELEE
B11: usp_38_diff_out_18_14_316 (protein)
chain: SEEEEEALLSAVEILKADVERDTDRKIRLLEKAKDDPELVERIYERALRDLAGVEAYAKEVEKEAKKNGNEKLLKAAKELLKTVAAARERLEAAYKEVMA
B12: usp_38_diff_out_18_14_319 (protein)
chain: MEELIEAEKANLKSLTAEVERDTARRLAVVDALRDDPDAAQSLLDTAAQALQGVIAYAEEVAKRAEELGNEELKKAAEELKAAARAALARLEARRAELAA
B13: usp_38_diff_out_18_14_327 (protein)
chain: SEELKEALLSNLKLLKEEVKKDTERTLKILEKLKGDPESARSLIDTRIQALEGVIKYAEEVAKMAKEEGDEELKKAAEELKKEAEEAKKKLEEKRKELEK
B14: usp_38_diff_out_18_14_323 (protein)
chain: SEELREATKSNLKTLTAEIKEWTARRLKVIEKLKDDPESATSLLDTAKQALQGVIKYAEEVKREAEEEGDEELKKAATETKKAAEDALKQLEAKEAKLKA
B15: usp_38_diff_out_18_14_328 (protein)
chain: SAELREALLSNLETLTKEVKEVTERTLKIVDKLKGDPEAARSLLDTRIQALEGVIKYAEEVAKEAKAAGDKELEAAAEKLKKEAEKAKKELEEKKKALEA
B16: usp_38_diff_out_18_14_318 (protein)
chain: SEELIKQTLSNVKKLTEEVKKDTKRTLKILEKLKDDKESALSLIDTRIQALNGVIKYAEELKKEAEKLGNKELAEAAKELIKAAKEAKKELEKRKKALKE

Biological target: T1, USP38, Q8NB14
Experiment: median log2 fold change of GCK-ALFA target abundance (FLAG IP / Myc IP barcode read proportion) (log2 ratio); each designed protein is fused to an ALFA-tag nanobody in HEK293 cells to bring the named protein to FLAG-tagged glucokinase (GCK); Myc marks an untargeted standard; higher = target protein stabilised (more abundant)
Settings: target protein: 3xFLAG-MCP-GCK-ALFA reporter; HEK293 landing pad (RPLP)
Procedure, shortened: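 Binders fused to an ALFA nanobody were recombined as a library into HEK293 landing-pad cells, which were induced with 2 μg mL^−1 doxycycline and then transfected to express a FLAG-tagged target and a Myc-tagged standard. After 48 h, circular RNA barcodes recovered by anti-FLAG and anti-Myc immunoprecipitation of lysates were reverse transcribed, amplified and sequenced. Each binder's target abundance is the median log2 ratio of FLAG to Myc barcode read proportions, from barcodes present at ≥10^−7 in both replicates, binders carrying ≥3 barcodes per replicate, a 10^−6 pseudocount and pooled replicates.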

Q: How did the “median log2 fold change” value turn out when B1 was run?
A: 0.384

Q: With B2 as the binder, how does the “median log2 fold change” value read?
A: -0.0344

Q: For B3, which “median log2 fold change” value is on record?
A: 0.22

Q: Which “median log2 fold change” value does the source give for B4 here?
A: 0.0395

Q: How did the “median log2 fold change” value turn out when B5 was run?
A: 0.13

Q: B6 was tested. Which “median log2 fold change” value did it give?
A: 0.134

Q: B7 was tested. Which “median log2 fold change” value did it give?
A: 0.328

Q: For B8, which “median log2 fold change” value is on record?
A: -0.378

Q: For B9, which “median log2 fold change” value is on record?
A: 0.253

Q: B10 was tested. Which “median log2 fold change” value did it give?
A: -0.166

Q: How did the “median log2 fold change” value turn out when B11 was run?
A: 0.00386

Q: With B12 as the binder, how does the “median log2 fold change” value read?
A: 0.235

Q: With B13 as the binder, how does the “median log2 fold change” value read?
A: -0.444

Q: How did the “median log2 fold change” value turn out when B14 was run?
A: -0.403

Q: How did the “median log2 fold change” value turn out when B15 was run?
A: -0.102

Q: For B16, which “median log2 fold change” value is on record?
A: -0.746
